About 1,300 (0.34%) of roughly 380,000 compounds were called active.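 How the source made its calls: active means drop in luminescence signal, shown as inhibition above about 50% in the replicate tests (limit read from the data, passing the limit was not always enough); inconclusive means probably only some replicates passing the limit; inactive means the rest.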 Many of the other results were omitted from the sample, so actives are more common in it than they were.
test system: Drosophila bursicon receptor LGR2 (rickets); assay: inhibitors of bursicon-induced LGR2 CRE-luciferase signal, primary screen, cell-based, HEK293, CRE-luciferase reporter, bursicon stimulation (AID 720647); conditions: bursicon-stimulated, 4 h, at 9.99 µM, active compounds read high;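 further: agonist challenge used bursicon conditioned medium at about half maximal strength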

inhibition, inactive:
C[C@H]1CN([C@@H](C)CO)C(=O)c2cccc(NS(=O)(=O)c3ccccc3)c2O[C@@H]1CN(C)S(=O)(=O)c1cn(C)cn1 6.37%
CC(C)CC#Cc1ccc([C@H]2[C@H]3CN(C(=O)CN4CCOCC4)CC(=O)N3[C@H]2CO)cc1 -1.92%
Cc1noc(C)c1NC(=O)Nc1ccc2c(c1)C(=O)N([C@@H](C)CO)C[C@@H](C)[C@H](CN(C)Cc1ccc(C(F)(F)F)cc1)O2 -7.29%
CC(C)NC(=O)N(C)C[C@H]1OCCCC[C@H](C)Oc2ccc(NC(=O)CCC(F)(F)F)cc2C(=O)N([C@H](C)CO)C[C@H]1C 1.7%
C[C@H]1CCCCO[C@H](CN(C)C(=O)Nc2ccccc2)[C@@H](C)CN([C@@H](C)CO)C(=O)c2cc(NC(=O)CCC(F)(F)F)ccc2O1 8.75%
CCCN1[C@@H]2c3ccc(C4=CCCC4)c(=O)n3C[C@@H]2[C@@H](CO)[C@@H]1C(=O)NCc1ccccn1 -8.46%
C[C@H]1CN([C@@H](C)CO)C(=O)c2cccc(NC(=O)CCCCCC(=O)Nc3ccccc3N)c2O[C@H]1CN(C)C(=O)Nc1ccccc1 0.187%
COc1ccc2c3c([nH]c2c1)[C@H](CO)N(Cc1cccc(F)c1)CC31CCN(CC2CC2)CC1 16%
CCC(=O)N1CC[C@H]2[C@@H]1c1cc(-c3ccc(C#N)cc3)ccc1N(C)[C@H]2CO -10.9%
COc1cc(Cl)c(C)cc1NC(=O)COC(=O)c1cc(SC)ccc1Cl 7.1%
C[C@H](CO)N1C[C@H](C)[C@H](CN(C)Cc2ccncc2)Oc2ccc(NC(=O)C3CCCCC3)cc2CC1=O 10.2%
Cc1csc(OCC(=O)Nc2ccc(C)c(C)c2)n1 0.863%
CCOC(=O)C1=C(C)c2ccccc2OC1C(=O)OCC (centres undefined) -7.81%
COc1cccc(CNCc2ccc3c(c2)OCO3)c1 -10.4%
COc1ccc2c3c(n(C)c2c1)[C@H](CO)N(Cc1ccccc1)CC31CN(C(=O)c2ccccc2F)C1 13.5%
C[C@H](CO)N1C[C@H](C)[C@@H](CN(C)S(=O)(=O)c2ccc(F)cc2)OCCCC[C@H](C)Oc2ccc(NC(=O)CCCN(C)C)cc2C1=O -10.7%
COc1ccc2c3c([nH]c2c1)[C@H](CO)N(Cc1ccccc1Cl)CC31CN(C(=O)C2CC2)C1 6.3%
CCOc1ccc(NC(=O)C(C)N2C(=O)c3ccccc3C2=O)cc1 (centres undefined) -1.28%
CC=Cc1ccc2n(c1=O)C[C@H]1[C@H](CO)[C@@H](C(=O)NC3CCCC3)N(Cc3cccnc3)[C@@H]21 (mixture of isomers) 5.27%
C[C@@H]1CCCCO[C@@H](CN(C)C)[C@@H](C)CN([C@H](C)CO)C(=O)c2cc(N(C)C)ccc2O1 -6.42%
O=[N+]([O-])c1ccc(NS(=O)(=O)c2ccccc2)c(Cl)c1 -13%
COCC#Cc1ccc([C@@H]2[C@H](CO)N3C(=O)CN(C(=O)C4CCC4)C[C@@H]23)cc1 3.87%
O=C(C[C@H]1CC[C@H]2[C@@H](COC[C@@H](O)CN2Cc2ccccc2)O1)N[C@@H]1CCN(Cc2ccccc2)C1 1.95%
COc1cccc(C(NC(C)=O)c2nc(-c3ccccc3OC)cs2)c1 (centres undefined) -5.66%

inhibition, active:
COc1cccc2cc(C(N)=O)/c(=N\NC(=O)c3ccccc3)oc12 72.2%
Cc1cccc(-n2ncc(Cl)c(Cl)c2=O)c1 103%
CN(C)C(=O)c1cccc(-c2cnc3sc(NCc4ccc5c(c4)OCO5)nn23)c1 51.6%
CCc1ccc2oc(-c3ccc(N)cc3)nc2c1 75.2%
O=C(NC1=CC(=O)c2ccccc2C1=O)c1ccccc1 61.4%

From PubChem BioAssay AID720647 (Broad Institute, 2013)
